Results taken from PubChem BioAssay AID1159580 (chemical genetic matrix, 2015).
Hit rate of the full screen: of about 5,500 compounds, about 2,000 (36%) were called active. Not shown: some 18% with an inconclusive outcome. No stated cut-off is given here; in the data, active means normalized growth mostly below about 0.91 (no sharp cut-off); inconclusive means no clear call, values can overlap the other calls; inactive means mostly above about 0.92. The list shows a part of the results.

Assay: chemical genetic growth profiling, strain panel (AID 1159580);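 further: tested at 20 µM; growth read once vehicle control cultures reached saturation at 30 °C; 1 = growth at the plate median or of vehicle wells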
Conditions: growth OD

Measured: normalized growth

C1CNCCN1
inactive: S. cerevisiae deletion strains, locus YJR066W, strain TOR1, stronger effect = lower value 0.957 | S. cerevisiae deletion strains, locus YJR075W, strain HOC1, stronger effect = lower value 1.02 | S. cerevisiae deletion strains, locus YKL009W, strain mrt4, stronger effect = lower value 0.989 | S. cerevisiae deletion strains, locus YKL068W, stronger effect = lower value 0.999 | S. cerevisiae deletion strains, locus YKL085W, strain MDH1 (second series), stronger effect = lower value 1.01 | S. cerevisiae deletion strains, locus YKL085W, strain MDH1, stronger effect = lower value 1.01 | S. cerevisiae deletion strains, locus YKL160W, strain elf1, stronger effect = lower value 1.02 | S. cerevisiae deletion strains, locus YKL190W, strain CNB1, stronger effect = lower value 1 | S. cerevisiae deletion strains, locus YKR001C, strain vps1, stronger effect = lower value 1 | S. cerevisiae deletion strains, locus YKR026C, strain gcn3, stronger effect = lower value 1.01 | S. cerevisiae deletion strains, locus YKR091W, strain srl3, stronger effect = lower value 1.01 | S. cerevisiae deletion strains, locus YLL001W, strain dnm1, stronger effect = lower value 1.02 | S. cerevisiae deletion strains, locus YLL026W, stronger effect = lower value 1.01 | S. cerevisiae deletion strains, locus YLL041C, strain sdh2, stronger effect = lower value 1.02 | S. cerevisiae deletion strains, locus YLR027C, strain aat2, stronger effect = lower value 1.01 | S. cerevisiae deletion strains, locus YLR039C, strain RIC1, stronger effect = lower value 1.01 | S. cerevisiae deletion strains, locus YLR058C, strain SHM2, stronger effect = lower value 1.01 | S. cerevisiae deletion strains, locus YLR102C, strain apc9, stronger effect = lower value 0.994 | S. cerevisiae deletion strains, locus YLR113W, strain HOG1, stronger effect = lower value 1.02 | S. cerevisiae deletion strains, locus YLR221C, strain rsa3, stronger effect = lower value 1.01 | S. cerevisiae deletion strains, locus YLR258W, strain gsy2, stronger effect = lower value 1.01 | S. cerevisiae deletion strains, locus YLR262C, strain YPT6 (second series), stronger effect = lower value 1.03 | S. cerevisiae deletion strains, locus YLR262C, strain YPT6, stronger effect = lower value 1.02 | S. cerevisiae deletion strains, locus YLR268W, strain sec22, stronger effect = lower value 0.987 | S. cerevisiae deletion strains, locus YLR320W, strain mms22, stronger effect = lower value 1.02 | S. cerevisiae deletion strains, locus YLR330W, strain CHS5, stronger effect = lower value 1.01 | S. cerevisiae deletion strains, locus YLR342W, strain FKS1 (second series), stronger effect = lower value 1.02 | S. cerevisiae deletion strains, locus YLR342W, strain FKS1, stronger effect = lower value 1.02 | S. cerevisiae deletion strains, locus YLR357W, strain rsc2, stronger effect = lower value 1.02 | S. cerevisiae deletion strains, locus YLR370C, strain arc18, stronger effect = lower value 1.02 | S. cerevisiae deletion strains, locus YLR371W, strain rom2, stronger effect = lower value 0.997 | S. cerevisiae deletion strains, locus YLR384C, strain iki3, stronger effect = lower value 1.01 | S. cerevisiae deletion strains, locus YLR418C, strain cdc73, stronger effect = lower value 0.994 | S. cerevisiae deletion strains, locus YML016C, strain PPZ1, stronger effect = lower value 1.02 | S. cerevisiae deletion strains, locus YML032C, strain rad52, stronger effect = lower value 0.989 | S. cerevisiae deletion strains, locus YML120C, strain ndi1, stronger effect = lower value 1 | S. cerevisiae deletion strains, locus YML124C, strain tub3, stronger effect = lower value 0.999 | S. cerevisiae deletion strains, locus YMR058W, strain fet3, stronger effect = lower value 1.02 | S. cerevisiae deletion strains, locus YMR078C, strain ctf18, stronger effect = lower value 1 | S. cerevisiae deletion strains, locus YMR125W, strain sto1, stronger effect = lower value 1.03 | S. cerevisiae deletion strains, locus YMR129W, stronger effect = lower value 1.01 | S. cerevisiae deletion strains, locus YMR205C, strain PFK2, stronger effect = lower value 1.03 | S. cerevisiae deletion strains, locus YMR223W, strain ubp8, stronger effect = lower value 0.987 | S. cerevisiae deletion strains, locus YMR231W, strain pep5, stronger effect = lower value 1.02 | S. cerevisiae deletion strains, locus YMR263W, strain SAP30, stronger effect = lower value 1.01 | S. cerevisiae deletion strains, locus YMR307W, strain GAS1, stronger effect = lower value 1.04 | S. cerevisiae deletion strains, locus YNL067W, strain RPL9B, stronger effect = lower value 1.02 | S. cerevisiae deletion strains, locus YNL071W, strain lat1, stronger effect = lower value 1.01 | S. cerevisiae deletion strains, locus YNL128W, strain TEP1, stronger effect = lower value 1.01 | S. cerevisiae deletion strains, locus YNL153C, strain GIM3, stronger effect = lower value 1.02 | S. cerevisiae deletion strains, locus YNL183C, strain NPR1, stronger effect = lower value 0.975 | S. cerevisiae deletion strains, locus YNL209W, strain ssb2, stronger effect = lower value 1.02 | S. cerevisiae deletion strains, locus YNL233W, strain BNI4, stronger effect = lower value 1.01 | S. cerevisiae deletion strains, locus YNL248C, strain rpa49, stronger effect = lower value 1.01 | S. cerevisiae deletion strains, locus YNL250W, strain rad50, stronger effect = lower value 0.993 | S. cerevisiae deletion strains, locus YNL271C, strain bni1, stronger effect = lower value 1 | S. cerevisiae deletion strains, locus YNL298W, strain CLA4, stronger effect = lower value 0.985 | S. cerevisiae deletion strains, locus YNL307C, strain MCK1, stronger effect = lower value 0.996 | S. cerevisiae deletion strains, locus YNL322C, strain KRE1 (second series), stronger effect = lower value 1.02 | S. cerevisiae deletion strains, locus YNL322C, strain KRE1, stronger effect = lower value 1.01 | S. cerevisiae deletion strains, locus YNR049C, strain mso1, stronger effect = lower value 1.01 | S. cerevisiae deletion strains, locus YNR052C, strain pop2, stronger effect = lower value 1.01 | S. cerevisiae deletion strains, locus YOL006C, strain TOP1, stronger effect = lower value 1.06 | S. cerevisiae deletion strains, locus YOL012C, strain htz1 1.02 | S. cerevisiae deletion strains, locus YOL147C, strain pex11, stronger effect = lower value 0.985 | S. cerevisiae deletion strains, locus YOR001W, strain rrp6, stronger effect = lower value 1.01 | S. cerevisiae deletion strains, locus YOR061W, strain CKA2, stronger effect = lower value 1.01 | S. cerevisiae deletion strains, locus YOR069W, strain VPS5, stronger effect = lower value 1 | S. cerevisiae deletion strains, locus YOR070C, strain gyp1, stronger effect = lower value 1.03 | S. cerevisiae deletion strains, locus YOR080W, strain dia2, stronger effect = lower value 1.02 | S. cerevisiae deletion strains, locus YOR083W, strain WHI5, stronger effect = lower value 1.02 | S. cerevisiae deletion strains, locus YOR106W, strain vam3, stronger effect = lower value 1.02 | S. cerevisiae deletion strains, locus YOR136W, strain idh2, stronger effect = lower value 0.99 | S. cerevisiae deletion strains, locus YOR144C, strain elg1, stronger effect = lower value 1 | S. cerevisiae deletion strains, locus YOR184W, strain ser1, stronger effect = lower value 0.981 | S. cerevisiae deletion strains, locus YOR231W, strain MKK1, stronger effect = lower value 1.01 | S. cerevisiae deletion strains, locus YOR265W, strain rbl2, stronger effect = lower value 1.01 | S. cerevisiae deletion strains, locus YOR270C, strain vph1, stronger effect = lower value 1.01 | S. cerevisiae deletion strains, locus YOR290C, strain snf2, stronger effect = lower value 0.996 | S. cerevisiae deletion strains, locus YOR316C, strain cot1, stronger effect = lower value 0.997 | S. cerevisiae deletion strains, locus YPL051W, strain arl3, stronger effect = lower value 1.01 | S. cerevisiae deletion strains, locus YPL055C, strain LGE1, stronger effect = lower value 1.03 | S. cerevisiae deletion strains, locus YPL078C, strain atp4, stronger effect = lower value 1.01 | S. cerevisiae deletion strains, locus YPL106C, strain sse1, stronger effect = lower value 1.01 | S. cerevisiae deletion strains, locus YPL240C, strain hsp82, stronger effect = lower value 1.03 | S. cerevisiae deletion strains, locus YPL256C, strain CLN2, stronger effect = lower value 0.996 | S. cerevisiae deletion strains, locus YPR119W, strain clb2, stronger effect = lower value 0.985 | S. cerevisiae deletion strains, locus YPR141C, strain kar3, stronger effect = lower value 0.992 | S. cerevisiae deletion strains, locus YPR163C, strain tif3, stronger effect = lower value 0.997 | S. cerevisiae deletion strains, locus YPR167C, strain met16, stronger effect = lower value 0.985 | S. cerevisiae deletion strains, strain wtn01, stronger effect = lower value 0.993 | S. cerevisiae strains, strain wild type, stronger effect = lower value 0.999
